Compound activity as filed in PubChem.
MsrA act: bovine MsrA enzyme activators, primary screen, biochemical, absorbance, HTS | Methionine sulfoxide reductase A (Bos taurus) | purified bovine MsrA, absorbance read-out | activation, % at 10.6 µM | 0.3% of 360,000 active | AID 602163, 2012; in the data active = activation above about 7.5%;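 also: 0% = vehicle and 100% = reference activator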
MsrA inh: bovine MsrA enzyme inhibitors, primary screen, biochemical, absorbance, HTS | Methionine sulfoxide reductase A (Bos taurus) | purified bovine MsrA, absorbance read-out | inhibition, % at 15.5 µM | 0.75% of 360,000 active; in the data active = inhibition above about 4.5%;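 also: 0% = vehicle wells with enzyme and 100% = reference inhibitor wells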
PKA-R2B act: activators of PKA-R2B holoenzyme, primary screen, biochemical, fluorescence polarization, Cy5-IP20, human. cAMP-dependent protein kinase catalytic subunit beta (Homo sapiens) + cAMP-dependent …. PKA-R2B holoenzyme dissociation; R2B truncated from residue 108, S112A mutant; 0% DMSO only, 100% 113 µM cGMP. activation, % at 11.4 µM. 0.079% of 340,000 active;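 active = activation above a cutoff set at the mean over all compounds plus 3 SD, cut at about 18% in these data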;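 also: higher means more holoenzyme dissociation and a rise in polarization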
Target sequence (P31323 whole entry, looked up, other chains not shown, the tested form may be a part): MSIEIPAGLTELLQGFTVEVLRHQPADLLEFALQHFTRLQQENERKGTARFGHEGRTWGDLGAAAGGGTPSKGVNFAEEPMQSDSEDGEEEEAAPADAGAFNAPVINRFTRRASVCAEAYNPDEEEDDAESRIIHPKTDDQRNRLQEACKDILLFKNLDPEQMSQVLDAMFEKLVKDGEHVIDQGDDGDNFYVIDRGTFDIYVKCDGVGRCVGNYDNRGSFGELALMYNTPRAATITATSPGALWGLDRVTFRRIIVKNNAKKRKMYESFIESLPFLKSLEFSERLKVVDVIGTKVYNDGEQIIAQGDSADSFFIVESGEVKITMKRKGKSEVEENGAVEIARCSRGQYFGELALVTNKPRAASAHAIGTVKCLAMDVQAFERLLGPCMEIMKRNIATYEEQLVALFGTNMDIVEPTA
PKA-R1A act: activators of PKA-R1A holoenzyme, primary screen, biochemical, fluorescence polarization, Cy5-IP20, bovine R1A, mouse PKAc; activation, % at 11.4 µM; AID 504707, 2011; cAMP-dependent protein kinase type I-alpha regulatory subunit (Bos taurus) + …; 0.083% of 340,000 active; PKA-R1A dissociation; scaled: DMSO 0%, 113 µM cGMP 100%;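 active = percent activation above the mean of all tested compounds plus 3 SD, cut at about 19% in these data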;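 also: higher means more PKAc released from R1A so a rise in polarization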
R2B FP artifact: fluorescence polarization artefacts, biochemical, artefact control for PKA-R2B activator project. shares compounds with PKA-R2B act. FP artifact counterscreen. activation, % at 11.4 µM. 6% of 270 active. AID 504796, 2011; in the data active = activation above about 20%;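 also: Cy5 labelled IP20 peptide probe with compound but no PKA protein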
PKA-R2B act conf: activators of PKA-R2B holoenzyme, confirmation, biochemical, fluorescence polarization, human; activation, % at 11.4 µM; shares compounds with PKA-R2B act; AID 504797, 2011; PKA-R2B complex, activation; 9% of 270 active; in the data active = activation above about 19%
Numbers without * were called inactive. Only some compounds are listed: those with a hit (about 1.1% of all), similar ones and a draw of the others.

C=C1CSc2nc(=O)c3c4c(sc3n21)CCC4 was read as MsrA act -15.1, MsrA inh 1.6, PKA-R2B act 19.8*, PKA-R1A act -4.6, R2B FP artifact -2.7 and PKA-R2B act conf -3.0.
N#C/C(=C\c1ccco1)C(=O)NCC1CCCO1 (centres undefined) was read as MsrA act -6.3, MsrA inh 7.0*, PKA-R2B act -4.1 and PKA-R1A act 3.0.
For O=C(N/N=C/c1ccc([N+](=O)[O-])cc1)c1cc(-c2ccc3c(c2)OCO3)n[nH]1 the results were MsrA act -11.2, MsrA inh -1.6, PKA-R2B act 4.4 and PKA-R1A act -0.8.
NC(=O)CSc1nnc(COc2ccccc2)n1CCc1ccccc1 was read as MsrA act -5.8, MsrA inh 1.8, PKA-R2B act 21.5*, PKA-R1A act -5.0, R2B FP artifact 1.9 and PKA-R2B act conf 1.5.
`O=C(/C=C/c1ccc2c(c1)OCO2)N1CCN(c2n[nH]c(=O)[nH]c2=O)CC1` gave MsrA act 0.0, MsrA inh 4.6*, PKA-R2B act -3.5 and PKA-R1A act -4.0.
`O=S(=O)(c1ccc2c(c1)OCCO2)N1CCC(c2nc3ccccc3[nH]2)CC1` gave MsrA act -0.6, MsrA inh -0.8, PKA-R2B act 18.7*, PKA-R1A act -0.6, R2B FP artifact 3.6 and PKA-R2B act conf 2.5.
COc1cc(/C=N/Nc2ccc(C(=O)O)cc2)cc(OC)c1OC was read as MsrA act -2.0, MsrA inh 2.6, PKA-R2B act -6.7 and PKA-R1A act -8.0.
Screening C[C@@H]1OC(C2CCCCC2)N(C)[C@H]2C[C@H]3c4[nH]c5cccc(-c6ccccc6)c5c4CCN3C(=O)[C@@H]12 (some centres undefined) returned MsrA inh 0.6.
`CCOc1ccc(OCc2cccc(C(=O)O)c2)cc1` gave MsrA act -1.8, MsrA inh -1.8, PKA-R2B act 20.2*, PKA-R1A act -10.7, R2B FP artifact 3.1 and PKA-R2B act conf 2.2.
Screening Cc1cc(Cl)ccc1OCC(=O)N/N=C/c1ccncc1 returned MsrA act 0.1, MsrA inh 2.4, PKA-R2B act -3.6 and PKA-R1A act -2.7.
Screening COc1ccc(Nc2ccc3c(c2)=NC2(CCCCC2)[N+]=3[O-])cc1 returned MsrA act 5.2, MsrA inh 14.6*, PKA-R2B act 3.0 and PKA-R1A act -9.9.
For Cc1ccc(-c2nc3ncccc3o2)cc1N the results were MsrA act -4.4, MsrA inh 1.1, PKA-R2B act 2.7 and PKA-R1A act 2.9.
For CC1(c2ccccc2)NC(=O)N(CC(=O)N2CCN(S(=O)(=O)c3cccc([N+](=O)[O-])c3)CC2)C1=O (centres undefined) the results were MsrA act 3.2, MsrA inh -0.4, PKA-R2B act -4.2 and PKA-R1A act 8.4.
For COc1cc(/C=N/Nc2nncn2N)ccc1OCc1c(C)no[n+]1[O-] the results were MsrA act 6.0, MsrA inh 0.5, PKA-R2B act -1.4 and PKA-R1A act -4.9.
`O=Cc1ccc(-c2ccc([N+](=O)[O-])cc2Cl)o1` gave MsrA act 3.4, MsrA inh 5.5*, PKA-R2B act 7.5 and PKA-R1A act -8.2.
CC(C)C(=O)Nc1ccc(S(=O)(=O)Nc2nccc(/C=C/c3ccccc3)n2)cc1 was read as MsrA act -4.4, MsrA inh 4.6*, PKA-R2B act 1.1 and PKA-R1A act 2.6.
For O=C(c1cccc(Cl)c1)N(Cc1ccco1)C1CCS(=O)(=O)C1 (centres undefined) the results were MsrA act -1.7, MsrA inh -0.9, PKA-R2B act 2.2 and PKA-R1A act 2.9.
